This is part of a sample that, as a whole, favours compounds with a hit. Of some 83,000 tested, about 20% had one in any assay.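 Method: cells in 96-well plates; compound added at one concentration; 48 h incubation; percent growth measured; values under 10 scored active.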 Values without a mark were called inactive. Activity calls are given as the source filed them.

The assay has as its system M14 melanoma. Briefly: NCI-60 one-dose screen, 48 h (100 = growth as untreated, 0 = no growth, -100 = all killed). As to conditions: 10 µM unless noted. As to the method:
Growth inhibition of the M14 human tumor cell line is measured as a screen for anti-cancer activity. Cells are grown in 96 well plates and exposed to the test compound for 48 hours. Compounds are tested at a single concentration, which is 10^-5 M for most compounds. The reported endpoint is percent growth (GI% or GIPRCNT), where numbers from 0 - 100% represent growth inhibition, and numbers from -100% - 0 represent cell death. For example, a value of 40 represents 60% growth inhibition. A value of 0 means no net growth occurred over the course of the experiment. A value of -40 indicates 40% of cells at the beginning of the experiment died by the end of the experiment. A value of -100 means all cells are dead at the end of the experiment.
NCI-60 Human Tumor Cell Lines Screen was performed using the standard one-dose NCI protocol, which is described in more detail at https://dtp.cancer.gov/discovery_development/nci-60/default.htm.
Compounds with GIPRCNT values below 10 were considered active. Activity score was based on GIPRCNT using the following formula: […]
Score is 0 for GIPRCNT values of 100 or above, 50 for GIPRCNT values of 0, and 100 for GIPRCNT values of -100.
For the compound `C/C(=N/OC(=O)N(C)C)c1ccc(Cl)cc1Cl`, the growth is 106%.
With `C=C=[CH][Sn]([c]1ccccc1)([c]1ccccc1)[c]1ccccc1` the figure was -66.1% (active); with `Nc1ccc([N+](=O)[O-])c2c1Oc1ccccc1O2`, 106%; with `CO[C@@H]([CH2][Hg][S]C#N)[C@@H]([CH2][Hg][S]C#N)OC`, 81.3%.
As for `Nc1c(Br)cc([N+](=O)[O-])cc1[N+](=O)[O-]`, the growth was 113%.
Turning to `Cc1cc([N+](=O)[O-])c(Cl)cc1NS(=O)(=O)c1ccccc1`, the growth is 62.9%.
On to `CC(=O)Nc1ccc(C=C2C(=O)NC(=O)NC2=O)cc1`, for which the growth was 106%.
As to `CC1(C)N=C(N)N=C(N)N1c1ccc(CCC(=O)Nc2cccc(S(=O)(=O)F)c2)cc1`, the growth was 69.8%.
Regarding `CC1(C)N=C(N)N=C(N)N1c1ccc(OCCCCNC(=O)c2ccc(S(=O)(=O)F)cc2)c(Cl)c1`, the growth was 70.1%.
`CCCCOC(=O)c1ccccc1C(=O)O.CCCCOC(=O)c1ccccc1C(=O)O.[Cu+2]`: the growth was 101%.
Consider `C=CC(O)CN1CC1CC` (stereo not given), for which the growth was 96.5%.
As to `COc1cc(NCCCCCN=C(N)N)c2ncccc2c1`, the growth was 99.3%.
Regarding `CNC(=O)O/N=C(/C)c1ccc(Cl)cc1`, the growth was 98.7%.
With `C/C1=C/C(=O)O[C@@H]2C[C@@H](CC[C@H](C)/C=C\C=C\CC1)O[C@@](OCCc1ccccc1)([C@@H]1CSC(=O)N1)C2` the figure was 38.5%; with `CCN1CC2(CN(CC)C1=S)C(=O)NC(=O)NC2=O`, 88.9%; with `COc1cc(CNCCc2ccc(Cl)cc2)cc(OC)c1O`, 64.8%.
Consider `C[C@]12CCC(=O)CC1CC[C@@H]1C2CC[C@@]2(C)C1CC[C@@H]2OC(=O)CC[Se][Se]CCC(=O)O[C@H]1CCC2[C@@H]3CCC4CC(=O)CC[C@]4(C)C3CC[C@@]21C` (stereo not given in full), for which the growth was 78.7%.
For the compound `O=[N+]([O-])c1ccccc1N1CCNCC1`, the growth is 97.8%.
The result for `CCCCCCCCCCCCOc1ccc(C(=O)Oc2ccc(CSP3(=O)OCC4OC(n5cnc6c(N)ncnc65)C(F)C4OP(=O)(O)OCC4OC(n5ccc(=O)[nH]c5=O)C(F)C4O3)cc2)cc1` (stereo not given) reads 86.2%; that for `COC1=CC(=O)OC(CCc2ccc3c(c2)OCO3)C1` (stereo not given), 104%.
The result for `CC(C)(C)[Si](C)(C)OC1[C@@H](O[Si](C)(C)C(C)(C)C)[C@@H](CNC(=O)NC(=O)CF)O[C@H]1n1cnc2c(NC(=O)Nc3ccccc3)ncnc21` (stereo not given in full) reads 73.2%.
For `CCOc1ccc(C(O)CN(C)Cc2ccccc2)cc1Cl` (stereo not given), the growth is 96%.
Consider `Cc1ccc2oc(=O)c3c(c2c1)OC(N)=C(C#N)C3c1ccco1` (stereo not given), for which the growth was 99.8%.
Regarding `Cc1ccc(N)cc1[As]=[As]c1cc(N)ccc1C` (stereo not given), the growth was -72.2% (active).
The result for `CC12CCC(=O)C=C1C(O)CC1C2CCC2(C)C(O)CCC12` (stereo not given) reads 105%.
In the case of `CC(=O)[O][Hg][c]1ccccc1`, the growth was -90% (active).
Turning to `CO[C@@H](c1ccccc1Cl)[C@H](C)OC(N)=O`, the growth was 89.9%.
For `CC1(C)N=C(N)N=C(N)N1c1ccc(CCCCc2ccc(S(=O)(=O)F)cc2)cc1`, the growth was 27.6%.
Consider `O=C1NC2(CCNCC2)Nc2ccccc21`, for which the growth was 100%.
Regarding `O=C(CC1(O)C(=O)Nc2ccc(F)cc21)c1ccc(C(=O)NCC2CCC3(CC2)OOC2(CCCCC2)OO3)cc1` (stereo not given), the growth is 83.9%.
The result for `C[CH2][Pb]([CH2]C)([CH2]C)[O]C(=O)COc1ccccc1` reads 14.6%; that for `S=P(N1CCCCCC1)(N1CC1)N1CC1`, 103%; that for `CC(N)Cc1ccc(O)cc1` (stereo not given), 99.9%.
With `CCOP(=O)(OCC)Oc1ccc(Sc2ccc(OP(=O)(OCC)OCC)cc2)cc1`, the growth is 100%.
For `CN1CC2CCC(C1)C2=O`, the growth is 98.2%.
Turning to `CC(/C=N/N=C(N)N)=N\N=C(N)N`, the growth is 80.3%.
As for `CCOc1cc(/C=N\Nc2nnc(C)n2N)c(C)cc1N(CCCl)CCCl`, the growth was 13.8%.
`C[CH2][Pb]([CH2]C)([CH2]C)[O]C(=O)c1ccc(N)cc1`: the growth was 60%.
The result for `COC(=O)C(=[N+]=[N-])C(=O)OC` reads 103%.
Consider `ClCCN(CCCl)c1nc(Cl)c(C2CC(c3ccccc3)=NN2c2ccccc2)s1` (stereo not given), for which the growth was 92.4%.

For the origin of these results see PubChem BioAssay (NCI).
